Measured values from PubChem BioAssay (Tox21).
Results filed as inconclusive are left out. Unmarked numbers belong to inactive results. Active and inactive are the calls of the source. Unless noted, calls follow the shape of the full dose curve.

Target: Nuclear receptor ROR-gamma (Homo sapiens) (UniProt P51449)
Assay: qHTS assay to identify small molecule antagonists of the retinoid-related orphan receptor gamma (ROR-gamma) signaling pathway (AID 1159521; active = well fitted inhibition curve with a large enough effect in the repeat runs; also: nearly all actives have a fitted effect of over 50% in size;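 as to activity change, negative = inhibition: CHO cells with doxycycline inducible ROR-gamma driving an RORE luciferase reporter; top concentration of the series differs between compounds; % is scaled to controls: 0 for no effect and ±100 for the full control effect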)
Details: Tet-on RORgamma CHO cells, RORE-luciferase, 16 h; series mostly up to 92.4 µM; activity change, negative = inhibition: at the top concentration
In short: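 Luminescence readout (ONE-Glo, 30 min RT) after 16 h doxycycline induction; loss of signal scored as antagonism. CHO cells with TET-inducible RORγ and RORE-LUC reporter; compounds added 2 h before 1 uM final doxycycline.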
Potency is read from the fitted curve at half-maximal effect.

| SMILES | activity change, negative = inhibition | Potency |
| --- | --- | --- |
| CCOC(=O)c1ccc(C#Cc2ccc3c(c2)C(C)(C)CCS3)nc1 | -21.8% [at 42.5 µM] |  |
| CC[N+](CC)(CCNC(=O)C(=O)NCC[N+](CC)(CC)Cc1ccccc1Cl)Cc1ccccc1Cl | 10.5% [at 42.5 µM] |  |
| O=C1NC(=O)c2cc([N+](=O)[O-])ccc21 | -18.7% |  |
| CCC1CO1 (stereo unspecified) | -1.3% |  |
| C=CC(=O)[O-].C=CC(=O)[O-].[Zn+2] | 24.3% |  |
| CCCCCCC(C)(C)C(=O)O | 1.51% |  |
| C=C(C)C(=O)OCCCCCCCCCCCCC | 17.9% |  |
| Cc1cccc(O)c1N |  | 13.8 µM (active) |
| CCCCCC#CC(=O)OC | -15.5% |  |
| CCCCOc1ccc(OCCCN2CCOCC2)cc1 | -5.4% [at 42.5 µM] |  |
| C1COC1 | -1.14% |  |
| CC(=O)NC1(c2cccc(F)c2)CCN(CC[C@@]2(c3ccc(Cl)c(Cl)c3)CN(c3ccccc3)C(=O)CO2)CC1 |  | 38.7 µM (active) |

System: not listed separately
Assay: qHTS assay to identify small molecule agonists of the AP-1 signaling pathway - cell viability counter screen (AID 1159525); also: nearly all actives have a fitted effect of over 55% in size
Details: ME-180 (cervical carcinoma) AP-1-bla cells viability, ATP luminescence, 5 h; series mostly up to 76.8 µM; viability change, negative = cytotoxic: at the top concentration
In short: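 Intracellular ATP by Cell Titer Glo luminescence (30 min, RT) in the same ME-180 AP-1-bla wells after the 5 h compound exposure at 37 °C. Normalised to tetra n-octyl ammonium bromide and DMSO controls.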

| SMILES | viability change, negative = cytotoxic | Potency |
| --- | --- | --- |
| O=C(OC(=O)c1ccccc1)c1ccccc1 | 3.04% |  |
| O=c1c(O)c(-c2ccc(O)cc2)oc2cc(O)cc(O)c12 | 3.96% |  |
| CCCCCCCC/C=C\CCCCCCCCCCCC(=O)O | -0.594% |  |
| CCCCC(CC)CN (stereo unspecified) | 5.76% |  |
| c1ccc2c(c1)CCc1ccccc1N2 | -22% [at 35.3 µM] |  |
| CC(C)c1nc(CN(C)C(=O)N[C@H](C(=O)N[C@@H](Cc2ccccc2)C[C@H](O)[C@H](Cc2ccccc2)NC(=O)OCc2cncs2)C(C)C)cs1 |  | 19 µM (active) |
| C(=C\c1ccccc1)/c1ccccc1 | -0.309% |  |
| C=C/C(C)=C/C/C=C(\C)CCC=C(C)C | -9.24% |  |
| Cc1ccc(Cl)c(Nc2ccccc2C(=O)O)c1Cl | 0.15% [at 35.3 µM] |  |
| CC(C)Nc1cccnc1N1CCN(C(=O)c2cc3cc(NS(C)(=O)=O)ccc3[nH]2)CC1 | -7.2% [at 35.3 µM] |  |
| CCOC(=O)c1ccc(O)c(O)c1 | 4.53% [at 35.3 µM] |  |
| CC1=C(Br)C(=O)C(Br)=C/C1=C(/c1ccccc1S(=O)(=O)O)c1cc(Br)c(O)c(Br)c1C | -13.1% [at 35.3 µM] |  |
| CC(C)=CCC/C(C)=C/CC/C(C)=C/CCC(=O)OC/C=C(\C)CCC=C(C)C | 1.56% [at 35.3 µM] |  |
| Cc1cc(C)cc(N)c1 | 2.34% |  |
| C[C@@H]1CC(=O)NN=C1c1ccc(NN=C(C#N)C#N)cc1 |  | inactive |
| CC(C)=CCC/C(C)=C/CC/C(C)=C/C(=O)OCC(=O)[C@@]1(O)CC[C@H]2[C@@H]3CCC4=CC(=O)C=C[C@]4(C)[C@H]3[C@@H](O)C[C@@]21C | 8.52% [at 35.3 µM] |  |
| C[C@@H](CN(C)C)CN1c2ccccc2Sc2ccccc21 | 0.379% [at 35.3 µM] |  |

| SMILES | viability change, negative = cytotoxic | Potency |
| --- | --- | --- |
| CC(CCC(=O)O)C(=O)O (stereo unspecified) | 2.3% |  |
| CCC(C)COC(C)=O (stereo unspecified) | -0.402% |  |
| CCOC(=O)c1ccc(C#Cc2ccc3c(c2)C(C)(C)CCS3)nc1 | 0.911% [at 35.3 µM] |  |
| CC1(CN2CCC(n3c(=O)[nH]c4ccccc43)CC2)OCc2ccccc2-n2cccc21 (stereo unspecified) | -17.1% [at 35.3 µM] |  |
| CC[N+](CC)(CCNC(=O)C(=O)NCC[N+](CC)(CC)Cc1ccccc1Cl)Cc1ccccc1Cl | 7.01% [at 35.3 µM] |  |
| O=C1NC(=O)c2cc([N+](=O)[O-])ccc21 | 1.16% |  |
| CCC1CO1 (stereo unspecified) | -7.11% |  |
| C=CC(=O)[O-].C=CC(=O)[O-].[Zn+2] | 7.52% |  |
| CCCCCCC(C)(C)C(=O)O | 2.76% |  |
| C=C(C)C(=O)OCCCCCCCCCCCCC | -4.76% |  |
| Cc1cccc(O)c1N |  | 44.1 µM (active) |
| CCCCCC#CC(=O)OC | -3.79% |  |
| CC[C@]1(O)C[C@H]2CN(CCc3c([nH]c4ccccc34)[C@@](C(=O)OC)(c3cc4c(cc3OC)N(C=O)[C@H]3[C@@](O)(C(=O)OC)[C@H](OC(C)=O)[C@]5(CC)C=CCN6CC[C@]43[C@@H]65)C2)C1 | 0.758% [at 35.3 µM] |  |
| CNC(=O)c1cnn(-c2nc(N)c3ncn([C@@H]4O[C@H](CO)[C@@H](O)[C@H]4O)c3n2)c1 | -8.43% [at 35.3 µM] |  |
| CCCCOc1ccc(OCCCN2CCOCC2)cc1 | -15.7% [at 35.3 µM] |  |
| C1COC1 | 1.79% |  |
| CC(=O)NC1(c2cccc(F)c2)CCN(CC[C@@]2(c3ccc(Cl)c(Cl)c3)CN(c3ccccc3)C(=O)CO2)CC1 | -17.5% |  |
